tim23-1 inh = tim23-1 yeast growth inhibition; S. cerevisiae tim23-1 growth, BacTiter-Glo luminescence, 24 h; inhibition, % at 20 µM; actives 1.3% (n = 330,000);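 active means growth inhibition of the mutant yeast at or above 50%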;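 further: temperature-sensitive mutant grown at 25 °C; plate controls were DMSO-treated mutant yeast for no effect and medium wells lacking yeast for full effect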
tim10-1 inh = inhibits growth of tim10-1 mutant yeast | S. cerevisiae tim10-1 ts strain growth, BacTiter-Glo, 24 h | inhibition, % at 20 µM | actives 2.2% (n = 330,000) | AID 463190;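 active means inhibition of at least 40%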;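 further: mutant grown at 25 °C; 0% = DMSO wells with yeast and 100% = wells holding no yeast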
TIM10 inh = inhibits growth of TIM10 yeast strain | S. cerevisiae TIM10 strain growth, BacTiter-Glo luminescence, 24 h | inhibition, % at 10 µM | actives 1.4% (n = 330,000);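 active means inhibition of 40% or more at the single tested concentration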;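 further: wild-type TIM10 isogenic control strain grown at permissive 25 °C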
Yeast superoxide = yeast age-related superoxide inhibition as caloric restriction mimetic; actives 0.18% (n = 330,000); superoxide response (% of plate mean), % at 10 µM; AID 2690; S. cerevisiae aged cells, superoxide DHE fluorescence; stronger effect = lower value;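 active means superoxide response under a set limit, about three screen SD below normal, cut at about 65% in these data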;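 further: yeast aged for seven days with compound at 30 °C before DHE staining; 100% = average MFI of all compound-treated wells on the plate with controls excluded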
NALP3 yeast inh = NALP3 inhibition in yeast | Yeast reconstituted NLRP3/ASC/caspase-1, beta-gal luminescence, 24 h | inhibition, % at 10 µM | actives 0.39% (n = 330,000);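 active means inhibition of 50% or more; inactive means inhibition below 50%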;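 further: plate controls were induced DMSO wells for no effect and uninduced yeast grown without galactose for full effect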
tim10-1 conf = tim10-1 yeast growth inhibition, confirmed. actives 56% (n = 7,400). S. cerevisiae tim10-1 ts strain growth, BacTiter-Glo, 24 h. inhibition, % at 20 µM. shares compounds with tim10-1 inh;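 active means inhibition of yeast growth at or above a set limit in either of two repeat tests at 20 µM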;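 further: tim10-1 mutant grown at permissive 25 °C to find synthetic lethal compounds; 0% = DMSO yeast wells and 100% = medium wells without yeast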
tim10 confirm = confirmation of TIM10 yeast growth inhibitors | shares compounds with TIM10 inh | S. cerevisiae tim10 strain growth, BacTiter-Glo luminescence, 24 h | inhibition, % at 10 µM | actives 63% (n = 4,600);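 active means inhibition of yeast growth at or above a set limit in either of two replicates at 10 µM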;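 further: this counterscreen used the strain with wild-type TIM10; 0% = yeast with DMSO and 100% = medium wells lacking yeast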
tim23-1 conf = tim23-1 yeast growth inhibition, confirmed; S. cerevisiae tim23-1 growth, BacTiter-Glo luminescence, 24 h; AID 463218; shares compounds with tim23-1 inh; actives 83% (n = 4,400); inhibition, % at 20 µM;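 active means inhibition above about 39% in either of two replicate wells at 20 µM, limit read from the data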;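 further: temperature-sensitive tim23-1 mutant grown at 25 °C; 0% = DMSO wells with yeast and 100% = medium wells without yeast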
* = called active by the depositor. Only some compounds are listed: those with a hit (about 3.8% of all), similar ones and a draw of the others.

Results for COc1ccc(CCNS(=O)(=O)c2ccc3c(c2)OCCO3)cc1 ?
tim23-1 inh: 59*; tim10-1 inh: 50*; TIM10 inh: 49*; Yeast superoxide: 100; NALP3 yeast inh: 14; tim10-1 conf: 42*; tim10 confirm: -30; tim23-1 conf: 56*

How did Cc1cccc(CN2C(=O)/C(=C\c3ccc(C(=O)NCCCN4CCN(C)CC4)cc3)Oc3ccccc32)c1 do in these assays?
tim23-1 inh: 62*; tim10-1 inh: 44*; TIM10 inh: 5; Yeast superoxide: 100; NALP3 yeast inh: 18; tim10-1 conf: -18; tim23-1 conf: 46*

What do the screens show for `Cc1ccc(NC(=S)NC(=O)C2CCC2)cc1C`?
tim23-1 inh: 48; tim10-1 inh: 27; TIM10 inh: 29; Yeast superoxide: 98; NALP3 yeast inh: 35

What do the screens show for `CCC(C)c1ccc(NC(=S)NCc2cccs2)cc1` (configuration not stated)?
tim23-1 inh: 53*; tim10-1 inh: 56*; TIM10 inh: 54*; Yeast superoxide: 108; NALP3 yeast inh: 22; tim10-1 conf: 55*; tim10 confirm: 44*; tim23-1 conf: 55*

How did O=C(NC1CCS(=O)(=O)C1)c1ccc(S(=O)(=O)N2CCCCC2)cc1 (configuration not stated) do in these assays?
tim23-1 inh: 10; tim10-1 inh: -4; TIM10 inh: -2; Yeast superoxide: 104; NALP3 yeast inh: 2

What do the screens show for `Cc1ccc(C(=O)Nc2ccc(Br)c(C(F)(F)F)c2)cc1`?
tim23-1 inh: 67*; tim10-1 inh: 75*; TIM10 inh: 63*; Yeast superoxide: 108; NALP3 yeast inh: -16; tim10-1 conf: 45*; tim10 confirm: 63*; tim23-1 conf: 62*

How did Cc1ccccc1OCC(=O)NNC(=O)c1cc(S(=O)(=O)N2CCOCC2)ccc1N1CCCC1 do in these assays?
tim23-1 inh: -16; tim10-1 inh: -19; TIM10 inh: -3; Yeast superoxide: 102; NALP3 yeast inh: 4

Results for CCOc1nc2cnccc2n(CC(=O)Nc2cccc(C)c2)c1=O ?
tim23-1 inh: 5; tim10-1 inh: 19; TIM10 inh: -4; Yeast superoxide: 88; NALP3 yeast inh: 7

Results for OCC1(CCOc2ccccc2)CCN(C2Cc3ccccc3C2)CC1 ?
tim23-1 inh: -9; tim10-1 inh: -13; TIM10 inh: -7; Yeast superoxide: 129; NALP3 yeast inh: 20

How did CNC(=S)Nc1ccc(C23CC4CC(CC(C4)C2)C3)cc1 do in these assays?
tim23-1 inh: 63*; tim10-1 inh: 62*; TIM10 inh: 50*; Yeast superoxide: 98; NALP3 yeast inh: 37; tim10-1 conf: 48*; tim10 confirm: 39*; tim23-1 conf: 79*

What do the screens show for `Cc1ccc2nc(-c3cccc(S(=O)(=O)N4CCCC4)c3)cn2c1`?
tim23-1 inh: 26; tim10-1 inh: -7; TIM10 inh: 8; Yeast superoxide: 82; NALP3 yeast inh: -24

How did O=C(Nc1ccc(Oc2ccc(Cl)cc2)c(Cl)c1)c1cc(I)cc(I)c1O do in these assays?
tim23-1 inh: 59*; tim10-1 inh: 54*; TIM10 inh: 31; Yeast superoxide: 94; NALP3 yeast inh: 16; tim10-1 conf: 52*; tim23-1 conf: 60*

What do the screens show for `Cc1ccc(NC(=O)CCNC(=O)c2ccc([N+](=O)[O-])cc2)cc1C`?
Yeast superoxide: 103

How did Oc1c(Cl)cc(Cl)cc1C=Nc1ccc2c(c1)OCCO2 do in these assays?
tim23-1 inh: 77*; tim10-1 inh: 46*; TIM10 inh: 47*; Yeast superoxide: 100; NALP3 yeast inh: -2; tim10-1 conf: 29; tim10 confirm: 32*; tim23-1 conf: 81*

What do the screens show for `Cc1cc(-n2c(=S)sc3c(=O)n(-c4ccc(F)cc4)c(SCC(=O)O)nc32)ccc1Cl`?
tim23-1 inh: -1; tim10-1 inh: 7; TIM10 inh: 5; Yeast superoxide: 90; NALP3 yeast inh: 11
